# Screening results: PubChem, National Center for Advancing Translational Sciences (NCATS)
# RE007 growth inh: qHTS Assay for Inhibitors of the HIV-1 protein Vpr; S. pombe RE007 Vpr strain, BacTiter-Glo ATP luminescence, 24 h; Potency, µM (highest dose often 92.2 µM), without a hit: at the top dose activity change, negative = less growth, hits mostly inhibitors; actives 0.21% (n = 360,000); active = well fitted falling curve with a large enough effect; inconclusive = small, poorly fitted or top-dose-only effect; inactive = no such curve, though single readings can be large or run the other way; also: % is scaled to controls: 0 for no effect and ±100 for the full control effect; nearly all actives have a fitted effect of over 50% in size
#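 Fission yeast strain RE007, carrying one chromosomally integrated HIV-1 vpr copy, was seeded at OD 0.01 in PMG+AL medium with 23 nL pinned compound. After 24 h at 30 °C and 99% humidity, viability was read by BacTiter-Glo luminescence.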
# Pf growth 96h: Primary qHTS for delayed death inhibitors of the malarial parasite plastid, 96 hour incubation; AID 504834, 2011; actives 6.9% (n = 320,000); P. falciparum luciferase reporter growth, 96 h; Potency, µM (doses to about 28.7 µM), for the others: at the highest dose activity change, negative = inhibition, hits mostly inhibitors; also: % is scaled to controls: 0 for no effect and ±100 for the full control effect
#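 Cell-based qHTS: luciferase-tagged P. falciparum in erythrocytes (2% hematocrit, 0.05% parasitemia final) incubated with compounds for 96 hours, 37 C, 5% CO2; luciferase detection reagent then added and luminescence measured.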
# Pf growth 48h: Primary qHTS for delayed death inhibitors of the malarial parasite plastid, 48 hour incubation; actives 5.9% (n = 310,000); P. falciparum luciferase growth in erythrocytes, 48 h; Potency, µM (highest dose often 28.7 µM), inactives show at the highest dose activity change, negative = inhibition, most hits filed as inhibitors; also: % is scaled to controls: 0 for no effect and ±100 for the full control effect
#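 Luciferase-expressing P. falciparum in infected erythrocytes (2% hematocrit, 0.1% parasitemia final) in RPMI 1640/0.5% Albumax were exposed to compound for 48 hours at 37 C, 5% CO2; growth read as luminescence.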
# SARS PLP yeast: qHTS of Yeast-based Assay for SARS-CoV PLP; actives 0.19% (n = 330,000); AID 485353, 2010; S. cerevisiae expressing SARS-CoV PLpro, growth rescue; Potency, µM (top dose mostly 32.9 µM), for the others: top-dose activity, positive = growth rescue, most hits filed as activators; calls by dose curve; also: 0% is about no effect; nearly all actives have a fitted effect of over 55% in size
# NS1 inh: qHTS Assay for Inhibitors of Influenza NS1 Protein Function; Potency, µM (titrated, usually from 46.1 µM), without a hit: at the top dose activity, positive = more growth; actives 0.4% (n = 270,000); calls by dose curve; also: actives are rising curves; nearly all actives have a fitted effect of over 50% in size
#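 OD600 was taken as the measure of yeast growth restored by compound in an NS1-expressing S. cerevisiae strain. Cells had been washed out of glucose medium and diluted 1:100 into galactose -URA medium, pH 6.0.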
# Active calls of the source: *; ? = inconclusive; . = no result given; [ ] = dose if it differs, or a comment. An excerpt weighted towards active compounds, which were near 9.5% of everything screened. Unless noted, calls follow the shape of the dose curve; as a rule, active = well fitted inhibition curve with a large enough effect; inconclusive = small, poorly fitted or top-dose-only effect, or another doubt; inactive = no such curve, though single readings can be large or run the other way. Potency is read from the fitted curve at half-maximal effect.
SMILES,RE007 growth inh,Pf growth 96h,Pf growth 48h,SARS PLP yeast,NS1 inh
C/C(N)=C(/C#N)C(=O)COC(=O)[C@@H](NC(=O)c1ccccc1Cl)C(C)C,12.6%,-0.1%,-3.6%,-0.4%,.
COCCNc1c2c(nc3ccccc13)CCC2,12.4%,9.28µM*,?,-6.7%,1.8%
Clc1ccc(C2=NCCN2)cc1,-14.3%,1.4%,-29.2%,-1.0%,-4.4%
O=C(O)c1cccc(NC(=O)c2cccc(S(=O)(=O)N3CCc4ccccc43)c2)c1,-13.8%,-16.9%,-6.9%,-0.4%,12.3%
CC1(C)O[C@H]2[C@@H](c3[nH]nc4c(=O)[nH]c(=O)[nH]c34)OC[C@H]2O1,.,.,.,.,-5.9%
O=C(CN1C(=O)COc2ccccc21)NCCCN1CCCCC1,-10.9%,1.04µM*,-2.2%,11.5%,1.2%
CC1CN(S(=O)(=O)c2cccc(C(=O)N(Cc3nnc(-c4ccccc4Cl)o3)C3CC3)c2)CC(C)O1 (stereo not drawn),11.7%,11.7µM*,?,-1.8%,.
O=C1OC/C(=C(/O)c2ccc(Cl)cc2)C1=O,-4.9%,-8.4%,11.7µM*,-2.7%,-16.3%
CC1(C(=O)NS(=O)(=O)c2cccs2)CCN1C(=O)c1ccccc1CCc1ccccc1 (stereo not drawn),9.8%[18.4 µM],.,.,.,.
O=[N+]([O-])c1ccc(-c2nnc(-c3ccccc3)c(NCCCO)n2)cc1,-4.0%,5.22µM*,?,17.7%,2.4%
FC(F)(F)c1ccc(CN2C[C@@H]3C(c4ccc(Cl)nc4)C4(c5ccccc5)CC3(C4)[C@H]2c2ccccc2)cc1 (stereo partly drawn),-20.9%,?,11.7µM*,-2.4%,12.9%
c1ccc(C[n+]2cccc(-c3cc4ccccc4[nH]3)c2)cc1,.,.,.,.,-5.5%
COc1ccc(OC)c(/C=N/NC(=O)CNC(=O)c2ccc(S(=O)(=O)N3CCOCC3)cc2)c1,-14.6%,-8.8%,10.4%,-4.6%,-0.5%
CCCN(Cc1nnc(-c2ccccc2Cl)o1)C(=O)c1cc([N+](=O)[O-])cc([N+](=O)[O-])c1,9.2%,?,?,-0.7%,.
CC(C)(C)n1nnnc1C(c1ccccc1)N1CCCN(Cc2ccc(F)cc2)CC1 (stereo not drawn),-23.8%,.,.,.,.
CCN1CC=C(c2c[nH]c3ccccc23)CC1,5.2%,40.3%,1.04µM*,?,-0.2%
Nc1nc2c(nc(Br)n2C2O[C@H]3COP(=O)(O)O[C@@H]3C2O)c(=O)[nH]1 (stereo partly drawn),.,.,.,.,-1.0%
NS(=O)(=O)c1ccc(N2N=C(c3ccccc3)CC2c2ccc(Br)cc2)cc1 (stereo not drawn),-1.0%,.,.,.,.
CCN1CCN(CCCNC(=O)c2cc3c(=O)[nH]c4ccccc4c3s2)CC1,-15.8%,10.4µM*,.,6.2%[6.58 µM],-1.8%
Cc1ccc(NC(=O)COc2cccc3c2OC(C)(C)C3)c(O)c1,-8.2%,?,10.4µM*,-6.3%,.
COCCn1c(NC(=S)NC(=O)C2CC2)cc(=O)[nH]c1=O,0.5%,-0.8%,8.8%,-0.5%,10.6%
Cc1ccc(NC(=O)COc2cccc3ccccc23)c(O)c1,4.1%,4.65µM*,5.22µM*,-2.0%,.
CC1(C)Cc2cccc(OCC(=O)Nc3ccccc3F)c2O1,-8.4%,0.0%,3.0%,-9.9%,.
CCn1cc(C(=O)Nc2ccc(NC(=O)c3ccco3)cc2)c(=O)c2ccc(C)nc21,5.9%,6.57µM*,22.2%,1.9%,4.7%
Fc1ccc2nc(Nc3nc4c(F)cc(F)cc4s3)sc2c1,-24.8%,10.4µM*,0.0%,-16.8%,-13.6%
SMILES,RE007 growth inh,Pf growth 96h,Pf growth 48h,SARS PLP yeast,NS1 inh
O=C(COC(=O)c1ccc(Br)cc1)Nc1ccccc1Br,20.2%,-2.4%,-4.0%,-6.2%,.
COCCNC(=O)C1CCCN(C(=O)COc2ccc(C(C)(C)C)cc2)CC1 (stereo not drawn),2.1%,.,.,.,.
Cc1c(F)c(N2CCNC(C)C2)cc2c1c(=O)c(C(=O)O)cn2C1CC1 (stereo not drawn),.,6.75µM*,-18.9%,.,.
CCN(CC)S(=O)(=O)c1ccc2c(c1)nc(CCC(=O)Nc1ccccc1Cc1ccccc1)n2CC,5.6%,.,11.7µM*,3.8%,11.9%
COc1ccc(-c2nc(NC(=O)Cn3ccc(C(F)(F)F)n3)sc2C)cc1,4.5%,13.1µM*,.,0.9%,11.8%
CCCSC1=C(C#N)C(c2cccs2)C(C(=O)Nc2ccccc2)=C(C)N1 (stereo not drawn),-5.0%,10.3%,8.28µM*,-10.6%,-2.1%
COc1ccc(CNC(=O)CN(C(=O)CCC(=O)Nc2nccs2)c2cccc(C)c2)cc1,4.0%,-3.6%,2.6%,2.3%,4.2%
O=C(Nc1ccc(Cl)cc1)C(Cl)C(=O)c1ccccc1 (stereo not drawn),11.2µM*,-23.6%,21.9%,-17.4%,-43.6%
Cc1ccccc1Nc1n[nH]c(C)c1[N+](=O)[O-],-8.1%,3.7µM*,45.0%,-13.8%,-29.0%
COc1ccc(Nc2nccc(-c3ccc(C#N)cc3)n2)cc1,-5.4%,5.86µM*,-19.4%,-1.9%,-3.8%
CCn1nc(C(=O)OCC(=O)N(CCC#N)c2ccccc2)c2ccccc2c1=O,-29.1%,-21.2%,-19.6%,0.7%,.
CCOC(=O)c1cc(-c2ccncc2)nc2c1c(C)nn2-c1ccccn1,-10.8%,13.1µM*,5.86µM*,0.2%,-56.0%
FC(F)(F)c1ccc(C2[C@H]3CN(Cc4ccc(-c5ccccc5)cc4)[C@H](c4ccccc4)C34CC2(c2ccccc2)C4)cc1 (stereo partly drawn),-13.3%,-99.2%,?,-1.7%,8.6%
O=C(NCC1(N2CCCCC2)CCCCC1)c1cccc(S(=O)(=O)Nc2ccc(F)cc2)c1,-15.8%,?,8.28µM*,-5.8%,.
CCN(CC)c1ccc(C(=O)N/N=C(\C)c2ccc(O)cc2)cc1,-6.9%,10.4µM*,?,8.6%,16.9%
CSc1nc(COC(=O)NC(C)C)c(COC(=O)NC(C)C)n1Cc1ccccc1,-4.5%,.,.,.,.
N#Cc1ccc(C23CC4(C2)[C@H](CN(CC2CCCCC2)[C@@H]4c2ccccc2)C3c2ccc(Cl)nc2)cc1 (stereo partly drawn),-6.7%,?,?,0.1%,6.8%
CCOC(=O)N=Nc1c(O)n(CC(=O)OC)c2ccccc12,-2.2%,16.4%,24.4%,-2.1%,.
OCCOCCN1CCN(C(c2ccccc2)c2ccc(Cl)cc2)CC1 (stereo not drawn),-6.2%[18.4 µM],?,?,4.9%,5.8%
Cc1nn(CC(=O)Nc2cccnc2)c(C)c1[N+](=O)[O-],-1.6%,-4.8%,28.7%[5.75 µM],0.4%,.
O=S(=O)(c1ccccc1)N1N=C(c2cccs2)CC1c1ccc(F)cc1 (stereo not drawn),-5.3%,9.28µM*,?,-7.5%,-3.4%
COc1c(N2CCNC(C)C2)c(F)cc2c(=O)c(C(=O)O)cn(C3CC3)c12 (stereo not drawn),.,5.36µM*,?,.,1.5%
CC1CCN(CCCNC(=O)C2CC(=O)N(CCc3ccccc3)C2)CC1 (stereo not drawn),-2.6%,27.9%,28.0%,-0.6%,-2.9%
COC(=O)CCCC(=O)N1CCC(CCC(=O)NCc2ccc(F)cc2)CC1,10.1%,14.7µM*,-19.2%,-9.2%,4.4%
